We go through 37 compounds from article PMC5540273 (PLoS ONE, 2017).

The structures appear in SMILES notation.
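Note: KINOMEscan kinase panel screen.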

The first assay concerns CAMK2B. Conditions: concentration: 1 μM, replicates: in singlicate; n = 1.
Turning to `CNc1nc(-c2ccc3c(N)n[nH]c3c2)cc(N2C[C@@H](C(=O)NC3CCCCC3)OC[C@H]2C)n1` [GSK2375584], the “%Inh” value amounted to 0%. With `COc1cccc(C2=C(Nc3cc(Cl)c(O)c(Cl)c3)C(=O)NC2=O)c1` [SB-390767], the “%Inh” value was 0%. Take `Cn1cnc2c(N)ncnc21` [SKF-97623]: the “%Inh” value worked out at 0%. In the case of `O=c1cc(N2CCOCC2)nc2n(Cc3ccccc3F)ccn12` [GSK2297428], the “%Inh” value was 0%. For the compound `COc1ccc(-c2coc3ccc(-c4nnc(C)o4)cc23)cc1`, the “%Inh” value worked out at 0%. With `Cc1ccccc1-c1cc(-c2c[nH]nc2-c2ccccn2)ccn1` [GW680061], the “%Inh” value is 0%. `Nc1cccc(-c2ccc3c(N)n[nH]c3c2)n1` [GSK2192730]: the “%Inh” value was determined as 0%. On to `CNC(=O)c1ccc(C)c(-n2c(C)cc(OCc3ccc(F)cc3F)c(Br)c2=O)c1`, for which the “%Inh” value amounted to 0%. On to `O=C(Nc1n[nH]c2nc(-c3ccco3)c(Br)cc12)C1CCN(Cc2ccccc2)C1.O=C(O)[C@H](O)[C@@H](O)C(=O)O` (stereo not drawn) [SB-742034], for which the “%Inh” value was determined as 20%. Same read-out and setting: under `NS(=O)(=O)c1cccc(N/C=C2\C(=O)Nc3ccc(S(=O)(=O)Cc4c(Cl)cccc4Cl)cc32)c1` [GSK398099] stands 0%; under `c1ccc(-c2ccnc3[nH]ccc23)cc1` [SB-693578], 15%; under `CNc1nc(-c2ccc3c(N)n[nH]c3c2)cc(N2C[C@@H](C(=O)Nc3ccccc3)CC[C@H]2C)n1` [GSK2298859], 82%.

For `COC(=O)c1cccc(NC(=O)NC2CCN(c3ccnc(Nc4ccc(OC)cc4)n3)C2)c1` (stereo not drawn) [GSK1379746], the “%Inh” value worked out at 100%. Regarding `COc1ccc(Nc2nccc(-c3ccc(NC(=O)c4cc5cc(F)ccc5[nH]4)cc3)n2)cc1` [GSK1229496], the “%Inh” value was 0%. For `Cl.Cl.Cl.N#Cc1ccc(CCNc2nccc(-c3cccc(CN4CCNCC4)c3)n2)cc1` [GSK2137462], the “%Inh” value stood at 3%. On the same count and under the same terms, then `O=C(Nc1n[nH]c2cc(-c3ccsc3)ccc12)C1CC1` [SB-732932], with 11%.

As to `COc1ccc(Nc2nccc(N3CCC(NC(=O)c4cc5ccccc5s4)C3)n2)cc1` (stereo not drawn) [GSK1379738], the “%Inh” value worked out at 0%. For the compound `COc1ccc2cc(-c3nc(-c4ccccc4C(C)C)[nH]c3-c3ccncc3)ccc2c1` [SB-660566], the “%Inh” value was 0%.

With `CC[C@@H]1CO[C@H](C(=O)Nc2ccccc2)CN1c1cc(-c2ccc3c(N)n[nH]c3c2)nc(NC)n1` [GSK2376236], the “%Inh” value was 0%.

In the case of `Cc1ccc(NC(=O)c2ccc(Cl)cc2)cc1-c1ccc(C(=O)Nc2ccncc2)cc1` [GSK1398467], the “%Inh” value is 86%.

For `COc1cccc(NC(=O)Nc2ccc(C)c(-c3ccc(C(=O)Nc4ccncc4)cc3)c2)c1` [GSK1398474], the “%Inh” value is on record as 2%.

Turning to `COc1ccc(CSc2nnc(-c3ccc4c(c3)CCO4)o2)cc1`, the “%Inh” value came out at 0%. With `Cc1cccc2c(-c3ccncn3)c(-c3ccc(F)cc3)nn12` [GW515532], the “%Inh” value was determined as 0%.

Another assay relates to CAMK2D. Conditions: concentration: 1 μM, replicates: in singlicate; n = 1.
For `Cc1ccc(NC(=O)Nc2ccc(Cl)c(C(F)(F)F)c2)cc1-c1ccc(C(=O)Nc2ccncc2)cc1` [GSK1398470], the “%Inh” value is given as 13%.

Regarding `FC(F)(F)c1ccccc1-c1cc(-c2c[nH]nc2-c2ccccn2)ccn1` [GW679396], the “%Inh” value was found to be 9%. Turning to `COC(=O)c1cccc(NC(=O)NC2CCN(c3ccnc(Nc4ccc(F)cc4)n3)C2)c1` (stereo not drawn) [GSK1379725], the “%Inh” value was found to be 0%.

Turning to `Fc1ccc(-c2nn3cccc(F)c3c2-c2ccncc2)cc1` [GW475620], the “%Inh” value came out at 6%. For `Cc1ccc(NC(=O)Nc2ccc(Cl)cc2)cc1-c1ccc(C(=O)Nc2ccncc2)cc1` [GSK1398472], the “%Inh” value is listed as 0%. As to `COC(=O)C(Cc1ccccc1)NC(=O)NC1CCN(c2ccnc(Nc3ccc(F)cc3)n2)C1` (stereo not drawn) [GSK1379714], the “%Inh” value is given as 8%. As for `COc1ccc(Nc2nccc(NCCNC(=O)Nc3cc(C)ccc3C)n2)cc1` [GSK1379899], the “%Inh” value is on record as 0%.

For `Fc1ccc(-c2nc3n(c2-c2ccncc2)CCS3)cc1` [GI98581], the “%Inh” value is reported as 3%.

On to `CC(=O)c1cccc(NC(=O)NC2CCN(c3ccnc(Nc4ccc(F)cc4)n3)C2)c1` (stereo not drawn) [GSK1379710], for which the “%Inh” value came out at 4%. With `Cc1ccc(-c2nc(Nc3ccncc3)c3ccccc3n2)s1` [GSK189015], the “%Inh” value is listed as 12%. As for `O=c1cc(N2CCOCC2)nc2n(Cc3cccc(Cl)c3Cl)c3ccccc3n12` [GSK2299009], the “%Inh” value came out at 21%. Regarding `Cc1ccccc1Cn1ccn2c(=O)cc(N3CCOCC3)nc12` [GSK2269905], the “%Inh” value was found to be 20%. Regarding `O=C(Nc1n[nH]c2nc(-c3cccs3)c(Br)cc12)C1CCCC1` [SB-743341], the “%Inh” value came out at 2%.

As for `Cn1cncc1-c1cc2c(Nc3ccc(OCc4ccccc4)cc3)ncnc2cn1` [GW281179], the “%Inh” value is 12%.

As for `CNc1nc(-c2ccc3c(N)n[nH]c3c2)cc(N2C[C@@H](C(=O)NC3CCCCC3)OC[C@H]2C)n1` [GSK2375584], the “%Inh” value came to 15%. Consider `COc1cccc(C2=C(Nc3cc(Cl)c(O)c(Cl)c3)C(=O)NC2=O)c1` [SB-390767], for which the “%Inh” value is 0%.

`Cn1cnc2c(N)ncnc21` [SKF-97623]: the “%Inh” value is recorded as 0%. For `O=c1cc(N2CCOCC2)nc2n(Cc3ccccc3F)ccn12` [GSK2297428], the “%Inh” value turned out to be 7%. Same read-out and setting: under `COc1ccc(-c2coc3ccc(-c4nnc(C)o4)cc23)cc1` stands 5%. The same measure, in the same setting: under `Cc1ccccc1-c1cc(-c2c[nH]nc2-c2ccccn2)ccn1` [GW680061] stands 0%; under `Nc1cccc(-c2ccc3c(N)n[nH]c3c2)n1` [GSK2192730], 20%. With `CNC(=O)c1ccc(C)c(-n2c(C)cc(OCc3ccc(F)cc3F)c(Br)c2=O)c1`, the “%Inh” value was found to be 0%. For the compound `O=C(Nc1n[nH]c2nc(-c3ccco3)c(Br)cc12)C1CCN(Cc2ccccc2)C1.O=C(O)[C@H](O)[C@@H](O)C(=O)O` (stereo not drawn) [SB-742034], the “%Inh” value was 7%. Take `NS(=O)(=O)c1cccc(N/C=C2\C(=O)Nc3ccc(S(=O)(=O)Cc4c(Cl)cccc4Cl)cc32)c1` [GSK398099]: the “%Inh” value is 26%. Same read-out and setting: then `c1ccc(-c2ccnc3[nH]ccc23)cc1` [SB-693578], with 31%. For the compound `CNc1nc(-c2ccc3c(N)n[nH]c3c2)cc(N2C[C@@H](C(=O)Nc3ccccc3)CC[C@H]2C)n1` [GSK2298859], the “%Inh” value came out at 21%. In the case of `COC(=O)c1cccc(NC(=O)NC2CCN(c3ccnc(Nc4ccc(OC)cc4)n3)C2)c1` (stereo not drawn) [GSK1379746], the “%Inh” value is listed as 0%. `COc1ccc(Nc2nccc(-c3ccc(NC(=O)c4cc5cc(F)ccc5[nH]4)cc3)n2)cc1` [GSK1229496]: the “%Inh” value is reported as 3%. Consider `Cl.Cl.Cl.N#Cc1ccc(CCNc2nccc(-c3cccc(CN4CCNCC4)c3)n2)cc1` [GSK2137462], for which the “%Inh” value worked out at 28%.

For the compound `O=C(Nc1n[nH]c2cc(-c3ccsc3)ccc12)C1CC1` [SB-732932], the “%Inh” value is reported as 12%. As for `COc1ccc(Nc2nccc(N3CCC(NC(=O)c4cc5ccccc5s4)C3)n2)cc1` (stereo not drawn) [GSK1379738], the “%Inh” value worked out at 59%.

Consider `COc1ccc2cc(-c3nc(-c4ccccc4C(C)C)[nH]c3-c3ccncc3)ccc2c1` [SB-660566], for which the “%Inh” value is on record as 2%. In the case of `CC[C@@H]1CO[C@H](C(=O)Nc2ccccc2)CN1c1cc(-c2ccc3c(N)n[nH]c3c2)nc(NC)n1` [GSK2376236], the “%Inh” value amounted to 21%. Turning to `Cc1ccc(NC(=O)c2ccc(Cl)cc2)cc1-c1ccc(C(=O)Nc2ccncc2)cc1` [GSK1398467], the “%Inh” value came out at 10%.

For the compound `COc1cccc(NC(=O)Nc2ccc(C)c(-c3ccc(C(=O)Nc4ccncc4)cc3)c2)c1` [GSK1398474], the “%Inh” value came out at 11%. For `COc1ccc(CSc2nnc(-c3ccc4c(c3)CCO4)o2)cc1`, the “%Inh” value turned out to be 0%. With `Cc1cccc2c(-c3ccncn3)c(-c3ccc(F)cc3)nn12` [GW515532], the “%Inh” value is reported as 0%.
